# Screens deposited in PubChem BioAssay by several laboratories.
# Compounds with a hit are over-represented: about 2.2% of the library has one in this group of screens.
# KLF5 inh: KLF5 expression inhibitors, primary screen, DLD-1 cells, luminescence; AID 1700, 2009; 0.23% of 290,000 active; DLD-1 KLF5 promoter-luciferase reporter; inhibition, % at 5 µM;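 active means inhibition above a per-plate limit of that plate's mean compound inhibition plus 3 SD, cut at about 60% in these data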;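 further: 0% = DMSO wells and 100% = LY294002 at 200 µM; higher means less KLF5 promoter-driven luciferase light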
# APP 5UTR inh: inhibitors of APP translation via 5'UTR reporter, primary screen, APP 5'UTR luciferase, SH-SY5Y cells; SH-SY5Y APP 5'UTR-luciferase reporter, luminescence; inhibition, % at 2 µM; 0.82% of 190,000 active; AID 1285, 2008;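 active means inhibition above a set limit, derived from the sample mean plus 3 SD, cut at about 45% in these data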
# Ba/F3 V617F tox: reduced viability of JAK2V617F-dependent Ba/F3 cells, primary screen, JAK2V617F inhibitor project, cell-based, Ba/F3 EpoR-JAK2V617F, luminescence. 1.1% of 220,000 active. ATP luminescence. inhibition, % at 5.6 µM;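 active means inhibition above the campaign mean plus 3 SD over all tested compounds, cut at about 24% in these data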;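 further: cytokine-independent growth of Ba/F3 cells driven by EpoR plus mutant JAK2; 0% = DMSO-treated cells and 100% = JAK inhibitor I control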
# IEC-6 cytotox: cytotoxicity in IEC-6 intestinal epithelial cells, primary screen, cytotoxicity control for KLF5 inhibitor project, cell-based, luminescence | 0.78% of 290,000 active | inhibition, % at 5 µM | IEC-6 cytotoxicity, luminescence viability; in the data active means inhibition above about 22%;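 further: 0% = plate median of test compound wells and 100% = cytotoxic reference compound wells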
# aSyn 5UTR inh: MLPCN primary screen, SNCA 5' untranslated region; alpha-synuclein 5'UTR reporter, inhibitor activity; inhibition, % (tested at 7.5 µM); 0.82% of 300,000 active; AID 1813, 2009; in the data active means inhibition above about 60%;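 further: H4 neuroglioblastoma cells stably carrying SNCA 5'UTR luciferase fusion; 0% = DMSO wells and 100% = positive control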
# BaF3 tox: parental Ba/F3 cell viability inhibition, counter-screen for JAK2V617F inhibitor project, murine pro-B, CellTiter-Glo luminescence. inhibition, % at 5.6 µM. 1.1% of 220,000 active. CellTiter-Glo ATP luminescence;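 active means inhibition above a per-campaign cutoff, the mean inhibition of all tested compounds plus 3 SD, cut at about 27% in these data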;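 further: 0% = DMSO wells and 100% = JAK Inhibitor I control wells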
# BaF3 tox 2: parental Ba/F3 cell viability inhibition, counter-screen for JAK2V617F inhibitor project, murine pro-B, CellTiter-Glo luminescence; shares compounds with Ba/F3 V617F tox; cells kept alive by added IL-3; inhibition, % at 5.6 µM; 31% of 580 active; AID 1520, 2009;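 active means cell growth inhibition above the hit limit set in the earlier mutant JAK2 cell screen, cut at about 27% in these data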;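 further: plate controls were DMSO-treated cells for no effect and JAK Inhibitor I control wells for full effect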
# JAK2V617F conf: viability loss in Ba/F3 EpoR-JAK2V617F cells, confirmation, JAK2V617F inhibitor project, cell-based, luminescence, triplicate | 66% of 580 active | shares compounds with Ba/F3 V617F tox | inhibition, % at 5.6 µM | CellTiter-Glo luminescence;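 active means mean inhibition above the hit cutoff derived in the earlier primary screen, cut at about 25% in these data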;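 further: 0% = DMSO-treated cells and 100% = JAK inhibitor I control wells; higher means lower luminescence from reduced cell ATP and viability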
# Active calls of the source: *; · = not tested or not shown.
SMILES,KLF5 inh,APP 5UTR inh,Ba/F3 V617F tox,IEC-6 cytotox,aSyn 5UTR inh,BaF3 tox,BaF3 tox 2,JAK2V617F conf
CN(c1ccccc1)S(=O)(=O)c1cccc(C(=O)NCCc2ccc(O)c(O)c2)c1,-9,-4,32*,12,7,7,4,67*
CCN1C(=O)c2ccccc2S(=O)c2ccc(C(=O)N3CCOCC3)cc21 (stereo unspecified),-28,·,-2,2,-4,-6,·,·
CN(C)CCCN(Cc1ccccc1)C(=S)Nc1ccc(SC(F)F)cc1,7,7,36*,2,-8,18,25,45*
COc1ccccc1CNC(=O)[C@@H](NC(=O)C1CCN(C(=O)[C@@H]2CCCN2C(=O)OC(C)(C)C)CC1)C(C)C,-17,·,·,-3,12,·,·,·
O=C(CCl)Nc1ccc(N=Nc2ccccc2)cc1,-107,-31,28*,-5,-63,2,19,94*
CCCOc1ccc(C(=O)C(CN2CCCC2)c2ccccc2)cc1 (stereo unspecified),-30,92*,65*,6,-47,6,52*,99*
CC1CN(Cc2cc(=O)[nH]c(C3CC3)n2)CC(C)O1 (stereo unspecified),-36,1,40*,9,2,4,-6,-5
CCn1cc(CNC(=S)Nc2cccc3ccccc23)cn1,-22,3,-4,-6,-16,2,·,·
CCOC(=O)c1ccc(NC(=O)NCCc2ccccc2OC)cc1,-1,-27,64*,-2,8,0,-6,-10
Nc1nonc1-n1nnc(C(=O)N/N=C/c2cccc(Cl)c2Cl)c1CN1CCCC1,-3,·,·,-3,-23,·,·,·
COc1ccc(OCc2nc(-c3ccc(F)c(F)c3)cs2)cc1,-32,·,-2,3,-46,1,·,·
CCc1nnc(NS(=O)(=O)c2ccc(NC(=O)c3cccc(OC)c3)cc2)s1,-35,·,·,-2,4,·,·,·
COc1ccc(CNC(=O)C2CC(c3ccccc3C(F)(F)F)=NO2)cc1 (stereo unspecified),·,·,·,·,10,·,·,·
Cn1nc(CSc2ccccc2)c(C=O)c1Cl,-45,-32,-4,-2,-51,1,·,·
CCOC(=O)c1c(NC(=O)/C=C/C(=O)O)sc(C)c1-c1ccc(C(C)(C)C)cc1,-7,-5,28*,0,-34,17,16,43*
O=C(O)c1ccc(N=N/C(=N\Nc2ccc(C(=O)O)cc2)c2ccccc2)cc1,·,·,·,·,-15,·,·,·
COc1ccc(C(CCNC(C)c2ccccc2)C(C)C)cc1 (stereo unspecified),-10,·,-3,3,25,1,·,·
COc1cc(/C=C2\COC/C(=C\c3ccc(O)c(OC)c3)C2=O)ccc1O,-23,·,25*,3,103*,-8,14,91*
CCOc1ccc(Cl)cc1S(=O)(=O)n1cnc2ccccc21,-20,11,0,8,-3,6,·,·
COc1cc(SC)ccc1C(=O)Nc1ccc2c(c1)CCC2,-137,·,·,13,-119,·,·,·
Cn1c(=O)n(C)c2cc(/C=N/NC(N)=S)ccc21,-43,-25,3,-2,8,4,·,·
O=c1[nH]c2ccc(N/C(=N/S(=O)(=O)c3ccccc3)c3ccccc3)cc2[nH]1,-25,1,29*,-4,1,3,-2,1
Cc1ccc(NC(=O)CN2C(=O)NC3(CCCCC3C)C2=O)cc1S(=O)(=O)N1CCCCC1 (stereo unspecified),·,·,·,·,4,·,·,·
Cc1cc(C)cc(NC(=O)CN2CCC(NC(=O)c3ccccc3F)CC2)c1,-14,·,·,-10,17,·,·,·
CCCC(=O)N(C1CC(C)C(C#N)(C#N)C1(C#N)C#N)N(C)C (stereo unspecified),11,·,46*,9,-11,-2,-1,62*
SMILES,KLF5 inh,APP 5UTR inh,Ba/F3 V617F tox,IEC-6 cytotox,aSyn 5UTR inh,BaF3 tox,BaF3 tox 2,JAK2V617F conf
CCOC(=O)C1CCN(CC(=O)N(CC(C)C)c2c(N)n(CC(C)C)c(=O)[nH]c2=O)CC1,-13,1,4,7,-3,3,·,·
Cn1c2ccccc2c2cc([N+](=O)[O-])ccc21,-32,·,-5,-1,24,2,·,·
CC(C)CN(C)C(=O)CC1C(=O)NCCN1C (stereo unspecified),-30,-6,-2,-2,26,6,·,·
O=C(/C=C/c1ccc(O)c(O)c1)c1ccc(S(=O)(=O)N2CCCCCC2)cc1,-12,10,44*,8,-48,15,10,85*
Cc1cc(C(F)(F)F)nn1CC(=O)NCc1cccs1,-16,-16,-3,3,-3,-2,·,·
OC1(c2ccc(OC(F)F)cc2)CSC(=Nc2cccnc2)N1C1CC1 (stereo unspecified),6,2,29*,9,-14,17,5,31*
COc1ccccc1N1CCc2c(C)nc3c(OC)cccc3c21,-20,·,45*,11,25,11,8,50*
COC(=O)c1ccc(NC(=O)C(C)Oc2ccccc2)cc1 (stereo unspecified),-15,-16,26*,-3,10,4,-7,-17
CC(Sc1ncc(C(F)(F)F)cc1Cl)C(=O)NC(N)=O (stereo unspecified),-25,-14,39*,0,10,3,0,-2
CC1CN(c2nc3ccccc3nc2SCC(=O)Nc2ccc(F)cc2)CC(C)O1 (stereo unspecified),-4,·,·,-1,-7,·,·,·
Cc1nc([N+](=O)[O-])c(Br)n1CC(=O)c1ccc2ccccc2c1,-3,-2,44*,3,-24,6,-3,77*
Cc1ccc(C(=O)N2CCN3C(=O)c4ccccc4C23c2ccc(Cl)cc2)cc1 (stereo unspecified),-9,-2,28*,17,-69,22,16,36*
COc1ccc(-c2nc(C(N)=O)c3[nH]c(=O)n(-c4cccc(Cl)c4)c3n2)cc1OC,-19,-2,0,2,17,11,·,·
N#CC1=C2SCC(O)(c3ccccc3)N2C(=O)CC1c1ccccc1F (stereo unspecified),21,-3,27*,15,-18,17,20,25*
CC(=O)c1ccc2cccc3c2c1N=CN3C,9,1,50*,-8,6,11,-3,8
